Among the data in PubChem BioAssay (NCI) are growth values, retold here.

What all share (assay): NCI-60 one-dose screen, 48 h (100 = growth as untreated, 0 = no growth, -100 = all killed)
One assay has as its system A549/ATCC NSCLC. To be noted: 10 µM unless noted.
A further assay deals with DU-145 prostate. To be noted: 10 µM unless noted.
The subject of another assay is K-562 leukemia. The settings on record: 10 µM unless noted.
A further assay has as its system RXF 393 renal. To be noted: 10 µM unless noted.
In a further assay the test system is SF-295 CNS. The settings on record: 10 µM unless noted.
A further assay concerns UACC-257 melanoma. The settings on record: 10 µM unless noted.
A further assay relates to HT29 colon. To be noted: 10 µM unless noted.
The test system of the next assay is SNB-75 CNS. The settings on record: 10 µM unless noted.
For a further assay, the system named is SK-MEL-2 melanoma. The settings on record: 10 µM unless noted.
The test system of another assay is ACHN renal. To be noted: 10 µM unless noted.
The subject of another assay is CAKI-1 renal. To be noted: 10 µM unless noted.
A further assay has as its system A498 renal. To be noted: 10 µM unless noted.
A further assay deals with HL-60(TB) leukemia. The settings on record: 10 µM unless noted.
Another assay concerns OVCAR-5 ovarian. The settings on record: 10 µM unless noted.
Another assay has as its system OVCAR-4 ovarian. To be noted: 10 µM unless noted.
For the next assay, the system named is SK-OV-3 ovarian. The settings on record: 10 µM unless noted.
In the next assay the test system is HS 578T breast. The settings on record: 10 µM unless noted.
For the next assay, the system named is NCI/ADR-RES ovarian. The settings on record: 10 µM unless noted.
The subject of the next assay is T-47D breast. To be noted: 10 µM unless noted.
The test system of another assay is BT-549 breast. To be noted: 10 µM.

About 83,000 compounds went through this panel and 20% of them were active in at least one assay; those are over-represented in the sample as a whole.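 Assay: single dose, 48 h. Readout: percent growth (0 = no net growth; negative = cell death). Active: <10.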 Values without a mark were called inactive. Calls of active or inactive are those of the source.

For `OC1(c2ccc(Cl)cc2Cl)c2ccccc2C2=NCCN21` (stereo not drawn), the growth was 103% with A549/ATCC NSCLC; 109% in the assay on DU-145 prostate; 81.1% with K-562 leukemia; -13% (active) in the assay with RXF 393 renal; 95.3% in the assay with SF-295 CNS; 86.2% in the assay on UACC-257 melanoma. Besides, the growth with HT29 colon is 92.2%; in the assay with SNB-75 CNS it was 94.2%; in the assay with SK-MEL-2 melanoma it was 98.2%; with ACHN renal it was 103%; with CAKI-1 renal it was -21.8% (active); in the assay with A498 renal it was 94.4%. For the same compound, the growth in the assay with HL-60(TB) leukemia is 63.3%; in the assay on OVCAR-5 ovarian, 94.4%; in the assay on OVCAR-4 ovarian it was 105%; in the assay with SK-OV-3 ovarian it was 89.5%; in the assay with HS 578T breast it was 77.7%; with NCI/ADR-RES ovarian, 96.3%. Further, the growth in the assay on T-47D breast was 93.3%; in the assay with BT-549 breast, 93.5%.

Take `C[C@@H]1CC[C@@H]2[C@@H]1[C@H](OC(=O)/C=C/C1CCCCC1)[C@]1(C3CCCCC3)C[C@@H](OC(=O)CO)[C@@]2(C)O1`: the growth was 60.6% in the assay with A549/ATCC NSCLC; 82.1% with DU-145 prostate; 44.1% in the assay with K-562 leukemia; 13.3% with RXF 393 renal; 72.7% in the assay on SF-295 CNS; 61.7% in the assay with UACC-257 melanoma. For the same compound, the growth in the assay on HT29 colon was 31.4%; in the assay on SNB-75 CNS it was 76.9%; in the assay with SK-MEL-2 melanoma, 73.7%; in the assay on ACHN renal, 14.9%; in the assay with CAKI-1 renal, -21.9% (active); with A498 renal, -83.3% (active). Further, the growth was 8.36% (active) with HL-60(TB) leukemia; 101% with OVCAR-5 ovarian; 61.1% in the assay with OVCAR-4 ovarian; 69% in the assay with SK-OV-3 ovarian; -28.1% (active) in the assay with HS 578T breast; 12.2% in the assay on NCI/ADR-RES ovarian. Also, the growth in the assay with BT-549 breast is 0.314% (active).

Turning to `COc1cccc2c1C(=O)c1c(O)c3c(c(O)c1C2=O)CC(O)(/C(C)=N/NC(=O)CCC(=O)N/N=C(\C)C1(O)Cc2c(O)c4c(c(O)c2C(OC2CC(N)C(O)C(C)O2)C1)C(=O)c1c(OC)cccc1C4=O)CC3OC1CC(N)C(O)C(C)O1` (stereo not drawn), the growth in the assay on A549/ATCC NSCLC is -30% [5 µM] (active); with DU-145 prostate, -30.5% [5 µM] (active); with K-562 leukemia, -60.2% [5 µM] (active); in the assay with RXF 393 renal it was -56.7% [5 µM] (active); in the assay with SF-295 CNS, -32.8% [5 µM] (active); in the assay on UACC-257 melanoma, -17.8% [5 µM] (active). The growth in the assay with HT29 colon is -79% [5 µM] (active); in the assay on SNB-75 CNS it was -53.2% [5 µM] (active); in the assay on SK-MEL-2 melanoma, -54.3% [5 µM] (active); in the assay with ACHN renal, -34.9% [5 µM] (active); in the assay on CAKI-1 renal it was -44.3% [5 µM] (active); with A498 renal it was -69.1% [5 µM] (active). In addition, the growth is -41.9% [5 µM] (active) in the assay with HL-60(TB) leukemia; -15.4% [5 µM] (active) in the assay with OVCAR-5 ovarian; -13.5% [5 µM] (active) with OVCAR-4 ovarian; -31.4% [5 µM] (active) in the assay on SK-OV-3 ovarian; -11.5% [5 µM] (active) with HS 578T breast; 71.8% [5 µM] in the assay on NCI/ADR-RES ovarian. The growth with T-47D breast is -24.2% [5 µM] (active).

`CC(C)Nc1ccc(Nc2ccccc2)cc1`: the growth in the assay on A549/ATCC NSCLC is 24.1%; in the assay on DU-145 prostate, 38.7%; in the assay on K-562 leukemia it was 24.6%; in the assay on RXF 393 renal, 55.5%; in the assay on SF-295 CNS it was 12.5%; with UACC-257 melanoma, 47.5%. Moreover, the growth in the assay with HT29 colon is 7.96% (active); in the assay on SNB-75 CNS, 29.8%; in the assay with SK-MEL-2 melanoma, 80.5%; with ACHN renal, 30.5%; with CAKI-1 renal, 41.6%; in the assay on A498 renal it was 65.9%. Besides, the growth is 69.3% in the assay with HL-60(TB) leukemia; 65.1% in the assay with OVCAR-5 ovarian; 28.3% in the assay on OVCAR-4 ovarian; 27.7% in the assay on SK-OV-3 ovarian; 17.9% in the assay with HS 578T breast; 74.8% in the assay on NCI/ADR-RES ovarian. Besides, the growth with T-47D breast was 42.9%; in the assay with BT-549 breast, 22.8%.

Regarding `CC(C)CCC1(CCO)C(=O)NC(=S)NC1=O`, the growth in the assay on A549/ATCC NSCLC was 91.9%; in the assay on DU-145 prostate it was 107%; with K-562 leukemia, 120%; with RXF 393 renal, 120%; in the assay with SF-295 CNS, 103%; in the assay with UACC-257 melanoma, 100%. Besides, the growth was 99.3% in the assay with HT29 colon; 99.8% in the assay on SNB-75 CNS; 101% with SK-MEL-2 melanoma; 103% in the assay on ACHN renal; 102% in the assay on CAKI-1 renal; 93.7% in the assay on A498 renal. Further, the growth was 98.1% in the assay with HL-60(TB) leukemia; 99.5% with OVCAR-5 ovarian; 109% in the assay on OVCAR-4 ovarian; 108% with SK-OV-3 ovarian; 114% in the assay on HS 578T breast; 114% in the assay with NCI/ADR-RES ovarian. The growth with T-47D breast was 112%; in the assay on BT-549 breast it was 109%.

Take `O=c1cc[nH]c(=O)o1`: the growth in the assay on DU-145 prostate is 104%; in the assay with K-562 leukemia it was 105%; with RXF 393 renal, 114%; with SF-295 CNS it was 101%; with HT29 colon, 95.9%; in the assay on SNB-75 CNS, 84.7%. The growth was 93.3% in the assay on SK-MEL-2 melanoma; 115% with ACHN renal; 102% in the assay on CAKI-1 renal; 114% in the assay on A498 renal; 80.2% in the assay with HL-60(TB) leukemia; 109% in the assay on OVCAR-5 ovarian. Besides, the growth is 104% in the assay with OVCAR-4 ovarian; 102% in the assay on SK-OV-3 ovarian; 120% in the assay with HS 578T breast; 111% with NCI/ADR-RES ovarian; 96.3% in the assay with T-47D breast; 102% with BT-549 breast.

On to `O=C(CC1(O)C(=O)Nc2ccc(F)cc21)c1ccc(C(=O)NCC2CCC3(CC2)OOC2(CCCCC2)OO3)cc1` (stereo not drawn), for which the growth is -66.5% (active) with A549/ATCC NSCLC; 3.83% (active) with DU-145 prostate; 14.9% in the assay on K-562 leukemia; 59.4% in the assay with RXF 393 renal; 79.3% with SF-295 CNS; 70.4% with UACC-257 melanoma. Also, the growth is 69.8% with SNB-75 CNS; -25.2% (active) with ACHN renal; -15.9% (active) in the assay with CAKI-1 renal; 65% in the assay with A498 renal; -64.2% (active) in the assay with HL-60(TB) leukemia; 87.3% in the assay with OVCAR-5 ovarian. For the same compound, the growth with OVCAR-4 ovarian was 65.6%; with SK-OV-3 ovarian it was 91.1%; with HS 578T breast, 73.8%; with NCI/ADR-RES ovarian it was 80%; with T-47D breast it was 29.6%; with BT-549 breast, 78%.

Regarding `CO[C@@H]([CH2][Hg][S]C#N)[C@@H]([CH2][Hg][S]C#N)OC`, the growth was 102% with A549/ATCC NSCLC; 99.2% with DU-145 prostate; 46.5% in the assay on K-562 leukemia; 57.8% in the assay with RXF 393 renal; 113% in the assay with SF-295 CNS; 86.8% with UACC-257 melanoma. The growth is 79.4% in the assay with HT29 colon; 84.5% in the assay on SNB-75 CNS; 106% with SK-MEL-2 melanoma; 107% in the assay on CAKI-1 renal; 118% with A498 renal; 62.9% in the assay with HL-60(TB) leukemia. Also, the growth in the assay with OVCAR-5 ovarian is 107%; in the assay on OVCAR-4 ovarian, 95.4%; in the assay on SK-OV-3 ovarian, 119%; with HS 578T breast, 98.6%; in the assay with NCI/ADR-RES ovarian, 93.7%; with T-47D breast it was 116%. Further, the growth in the assay with BT-549 breast is 107%.
